Measurements reported in PubChem BioAssay.
Active and inactive are the calls of the source.

Key:
[1] = small molecules captured by biotinylated probe aFSTL3 – biochemical, small-molecule microarray, fluorescence 635/667, stem cell growth factor project, primary screen (AID 1064); conditions: higher = more signal;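 further: measures binding of the biotinylated anti-FSTL3 antibody to printed compounds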
[2] = binders from COS7 lysate, DM2A8 probe, primary screen, torsin A project, cell lysate, small-molecule microarray, fluorescence 635/667 (AID 1065); conditions: higher = more signal, COS7 lysate expressing mutant human TOR1A
[3] = small molecules captured by biotinylated probe aFGF2 – biochemical, small-molecule microarray, fluorescence 635/667, stem cell growth factor project, primary screen (AID 1067); conditions: higher = more signal;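 further: measures binding of biotinylated aFGF2 protein to printed compounds on slides; z-score merges feature fluorescence and signal-to-noise across triplicate slides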
[4] = small molecules captured by biotinylated probe aFGF10 – biochemical, small-molecule microarray, fluorescence 635/667, stem cell growth factor project, primary screen (AID 1071); conditions: higher = more signal;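 further: score merges 667 nm spot intensity and signal to noise from triplicate slides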
[5] = biological target: Neurogenic locus notch homolog protein 2 (Homo sapiens) (UniProt Q04721); experiment: small molecules binding Notch2 protein – biochemical, small-molecule microarray, 635 nm fluorescence, stem cell growth factors, primary screen (AID 1073); conditions: higher = more signal
Chain of Neurogenic locus notch homolog protein 2 (Homo sapiens) (Q04721 whole entry, looked up, canonical isoform): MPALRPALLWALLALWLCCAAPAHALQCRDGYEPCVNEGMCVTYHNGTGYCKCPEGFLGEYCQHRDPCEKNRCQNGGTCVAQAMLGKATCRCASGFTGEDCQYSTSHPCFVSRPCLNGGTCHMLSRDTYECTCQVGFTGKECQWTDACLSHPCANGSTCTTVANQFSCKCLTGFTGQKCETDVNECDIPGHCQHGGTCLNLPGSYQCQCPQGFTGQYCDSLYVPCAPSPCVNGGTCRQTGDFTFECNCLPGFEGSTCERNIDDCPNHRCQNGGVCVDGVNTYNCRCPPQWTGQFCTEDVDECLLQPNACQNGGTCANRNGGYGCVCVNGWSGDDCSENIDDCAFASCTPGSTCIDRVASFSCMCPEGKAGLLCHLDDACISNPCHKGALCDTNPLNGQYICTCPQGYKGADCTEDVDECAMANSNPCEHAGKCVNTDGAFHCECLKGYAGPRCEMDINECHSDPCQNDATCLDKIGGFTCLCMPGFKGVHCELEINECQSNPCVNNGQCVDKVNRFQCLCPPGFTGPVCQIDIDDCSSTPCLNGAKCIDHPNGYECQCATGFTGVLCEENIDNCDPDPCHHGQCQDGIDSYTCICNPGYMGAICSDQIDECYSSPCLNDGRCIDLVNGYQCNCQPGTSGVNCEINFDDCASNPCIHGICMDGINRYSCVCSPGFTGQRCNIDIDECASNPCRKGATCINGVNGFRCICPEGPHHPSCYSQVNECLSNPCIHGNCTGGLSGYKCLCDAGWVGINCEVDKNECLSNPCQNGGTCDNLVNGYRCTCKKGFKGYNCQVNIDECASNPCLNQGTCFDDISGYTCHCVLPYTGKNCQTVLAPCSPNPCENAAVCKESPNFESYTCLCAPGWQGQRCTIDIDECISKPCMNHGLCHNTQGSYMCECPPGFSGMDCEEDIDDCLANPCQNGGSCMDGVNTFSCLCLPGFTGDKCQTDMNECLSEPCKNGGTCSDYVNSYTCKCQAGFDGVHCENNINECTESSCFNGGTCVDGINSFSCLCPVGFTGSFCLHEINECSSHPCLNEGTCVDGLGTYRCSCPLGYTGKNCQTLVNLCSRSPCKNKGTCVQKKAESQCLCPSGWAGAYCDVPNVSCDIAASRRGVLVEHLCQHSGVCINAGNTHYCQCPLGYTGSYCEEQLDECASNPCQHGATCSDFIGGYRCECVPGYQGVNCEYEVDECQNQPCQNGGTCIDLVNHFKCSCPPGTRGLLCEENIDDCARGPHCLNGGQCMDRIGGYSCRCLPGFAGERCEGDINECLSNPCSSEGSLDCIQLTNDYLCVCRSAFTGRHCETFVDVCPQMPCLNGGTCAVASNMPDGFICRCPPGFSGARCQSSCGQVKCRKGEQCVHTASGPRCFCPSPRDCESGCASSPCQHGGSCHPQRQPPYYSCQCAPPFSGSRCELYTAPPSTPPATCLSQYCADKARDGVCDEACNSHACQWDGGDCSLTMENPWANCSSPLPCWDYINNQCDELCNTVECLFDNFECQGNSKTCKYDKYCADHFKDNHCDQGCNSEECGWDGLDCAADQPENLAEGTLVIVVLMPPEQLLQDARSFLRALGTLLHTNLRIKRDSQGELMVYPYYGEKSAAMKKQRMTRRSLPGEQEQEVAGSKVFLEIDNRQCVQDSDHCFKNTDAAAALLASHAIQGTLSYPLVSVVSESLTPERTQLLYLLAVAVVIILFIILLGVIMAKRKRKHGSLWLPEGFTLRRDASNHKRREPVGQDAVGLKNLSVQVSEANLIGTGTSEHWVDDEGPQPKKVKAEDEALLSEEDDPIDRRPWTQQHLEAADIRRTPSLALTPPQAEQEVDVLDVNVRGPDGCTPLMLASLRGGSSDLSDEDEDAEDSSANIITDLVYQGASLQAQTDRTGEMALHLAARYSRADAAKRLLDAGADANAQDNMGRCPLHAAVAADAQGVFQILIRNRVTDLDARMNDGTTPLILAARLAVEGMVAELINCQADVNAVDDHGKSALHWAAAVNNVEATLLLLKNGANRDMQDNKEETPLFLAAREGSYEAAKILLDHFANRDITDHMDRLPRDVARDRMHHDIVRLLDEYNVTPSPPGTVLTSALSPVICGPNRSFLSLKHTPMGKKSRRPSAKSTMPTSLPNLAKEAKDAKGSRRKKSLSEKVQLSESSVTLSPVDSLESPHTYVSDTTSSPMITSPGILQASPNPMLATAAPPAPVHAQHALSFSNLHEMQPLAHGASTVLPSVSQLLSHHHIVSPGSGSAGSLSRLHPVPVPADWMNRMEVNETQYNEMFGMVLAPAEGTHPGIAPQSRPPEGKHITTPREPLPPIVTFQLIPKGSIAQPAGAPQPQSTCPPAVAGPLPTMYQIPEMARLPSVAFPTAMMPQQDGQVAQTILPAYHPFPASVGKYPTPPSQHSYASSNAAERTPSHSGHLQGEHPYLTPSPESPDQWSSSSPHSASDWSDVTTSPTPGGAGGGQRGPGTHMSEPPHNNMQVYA

[6] = biological target: Pro-neuregulin-1, membrane-bound isoform (Homo sapiens) (UniProt Q02297); experiment: small molecules binding neuregulin-1 protein – biochemical, small-molecule microarray, fluorescence 635/667, psychiatric disease protein project, primary screen (AID 1075); conditions: NRG1 binding, 635 nm fluorescence, higher = more signal;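 further: score combines 667 nm spot fluorescence with signal to noise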
Chain of Pro-neuregulin-1, membrane-bound isoform (Homo sapiens) (Q02297 whole entry, looked up, the tested form may be a part, canonical isoform): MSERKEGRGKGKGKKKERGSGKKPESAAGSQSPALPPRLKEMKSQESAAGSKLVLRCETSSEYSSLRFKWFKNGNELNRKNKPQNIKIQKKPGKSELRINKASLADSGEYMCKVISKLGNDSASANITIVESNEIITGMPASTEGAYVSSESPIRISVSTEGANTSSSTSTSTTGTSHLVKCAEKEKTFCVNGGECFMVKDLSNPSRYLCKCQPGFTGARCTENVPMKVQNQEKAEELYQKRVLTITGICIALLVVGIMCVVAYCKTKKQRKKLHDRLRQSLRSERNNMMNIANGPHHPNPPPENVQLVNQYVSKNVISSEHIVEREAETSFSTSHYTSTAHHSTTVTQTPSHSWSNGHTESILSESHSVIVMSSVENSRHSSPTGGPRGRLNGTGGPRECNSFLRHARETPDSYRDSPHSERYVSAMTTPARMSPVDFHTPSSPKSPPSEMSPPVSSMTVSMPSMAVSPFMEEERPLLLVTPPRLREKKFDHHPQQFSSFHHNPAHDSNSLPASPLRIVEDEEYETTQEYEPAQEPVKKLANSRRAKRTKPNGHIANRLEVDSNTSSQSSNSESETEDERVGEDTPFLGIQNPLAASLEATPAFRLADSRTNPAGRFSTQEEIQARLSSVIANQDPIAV

[7] = test system: Neuregulin-1 EGF-like domain; experiment: small molecules binding NRG1 EGF domain – biochemical, small-molecule microarray, 635 nm fluorescence, primary screen (AID 1081); conditions: higher = more signal;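 further: binding of the protein to compounds printed on small-molecule microarray slides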
[8] = FRG1 expression reporter modulators in myotubes – cell-based, C2C12 myotubes, firefly/Renilla luciferase, luminescence, FRG1 inhibition for FSHD, primary screen (AID 1084); conditions: FRG1 promoter luciferase, higher = more signal, called active from +8 up or from −8 down
[9] = small molecules captured by biotinylated probe aFST – biochemical, small-molecule microarray, fluorescence 635/667, stem cell growth factor project, primary screen (AID 1086); conditions: higher = more signal;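 further: score merges 667 nm fluorescence with signal-to-noise of each printed compound spot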
[10] = binders of probe aHhip on microarray, primary screen, stem cell growth factor project, biochemical, small-molecule microarray, fluorescence 635/667 (AID 1087); conditions: higher = more signal;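 further: score merges spot fluorescence at 667nm with spot signal to noise ratio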

Structure (SMILES) | composite z-score [1] | composite z-score [2] | composite z-score [3] | composite z-score [4] | composite z-score [5] | composite z-score [6] | composite z-score [7] | z-score [8] | composite z-score [9] | composite z-score [10]
CC(=O)OC[C@H]1O[C@H](CCON=C(C)CCC(=O)OC[C@H]2O[C@H](C#Cc3ccccc3)C=C[C@@H]2Oc2ccc(C)cc2)C=C[C@@H]1OC(C)=O | -0.41 | 0.703 | -0.12 | 0.479 | -0.126 | 0.0383 | 0.359 | 0.718 (inactive) | 0.265 | -0.132
CC(CCN1CCCCc2nc(C)c(C)cc21)=NOC(C)CN1CCCc2nc(C)c(C)cc21 (stereo not given) | 0.0516 | 0.471 | 0.196 | 0.943 | 1.52 | 1.35 | 1.06 | 1.28 (inactive) | 1.24 | 0.82
COC(=O)CC=C[C@H](C)[C@H](CO)NS(=O)(=O)c1ccc(C)cc1 | -0.634 | 0.0049 | -0.163 | 0.476 | 0.24 | -0.0696 | 0.629 | -0.599 (inactive) | 0.12 | -0.132
COC(=O)[C@H]1COC(c2ccc(OCCCO)cc2)=N1 | 0.971 | -0.354 | -0.0425 | -0.576 | 0.115 | -0.0556 | 0.207 | 0.97 (inactive) | 0.179 | -0.0618
Cc1cc(C)c(-c2cc([C@H](C)ON=C3[C@H]4CCn5c(=O)n(-c6ccccc6)c(=O)n5[C@H]4[C@H](O)[C@@H]4O[C@H]34)on2)c(C)c1 | -0.437 | 1.55 | 0.0168 | 0.481 | 0.471 | 0.463 | 0.0257 | -0.793 (inactive) | 0.484 | 0.0024
CCOC(=O)CCN1C(=O)[C@H]2[C@H]3[C@H](O)[C@H](O)CC(=NNC(=O)OCc4ccc(OC)cc4)[C@@H]3CC[C@H]2C1=O | -0.468 | 0.336 | -0.15 | 0.0569 | 0.0846 | 0.863 | 0.574 | 0.455 (inactive) | 0.15 | 0.251
CC(C)NC(=O)[C@@]1(C)c2ccccc2C(=O)N(Cc2cc(F)cc(C(F)(F)F)c2)[C@H]1c1ccc(CO)cc1 | 0.0059 | 0.0214 | 0.0368 | 0.888 | 1.54 | 0.341 | 1.17 | -1.31 (inactive) | 0.298 | -0.134
CCCNC(=O)OC[C@H]1O[C@H](CCON=CC[C@@H]2C=C[C@H](OC(C)=O)[C@@H](COC(C)=O)O2)C=C[C@@H]1Oc1ccc(OC)cc1 | -0.458 | 0.453 | -0.112 | 0.423 | 0.605 | -0.367 | 0.576 | 0.335 (inactive) | 0.014 | -0.134
